In the library only some 3.5% were active in any assay of this set; here they are far more common.
FBW7 activator – FBW7 E3 ligase activators, primary screen, biochemical, AlphaScreen, human; F-box/WD repeat-containing protein 7 (Homo sapiens), Q969H0; AlphaScreen FBW7–phospho-cyclin E peptide binding, activator screen; normalized activity (activation), % at 26.1 µM; 0.13% of 650,000 active; AID 1259310, 2017; in the data active = normalized activity above about 1.9%;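 also: purified mutant Fbw7 with reduced substrate affinity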
Target sequence (Q969H0 whole entry, looked up): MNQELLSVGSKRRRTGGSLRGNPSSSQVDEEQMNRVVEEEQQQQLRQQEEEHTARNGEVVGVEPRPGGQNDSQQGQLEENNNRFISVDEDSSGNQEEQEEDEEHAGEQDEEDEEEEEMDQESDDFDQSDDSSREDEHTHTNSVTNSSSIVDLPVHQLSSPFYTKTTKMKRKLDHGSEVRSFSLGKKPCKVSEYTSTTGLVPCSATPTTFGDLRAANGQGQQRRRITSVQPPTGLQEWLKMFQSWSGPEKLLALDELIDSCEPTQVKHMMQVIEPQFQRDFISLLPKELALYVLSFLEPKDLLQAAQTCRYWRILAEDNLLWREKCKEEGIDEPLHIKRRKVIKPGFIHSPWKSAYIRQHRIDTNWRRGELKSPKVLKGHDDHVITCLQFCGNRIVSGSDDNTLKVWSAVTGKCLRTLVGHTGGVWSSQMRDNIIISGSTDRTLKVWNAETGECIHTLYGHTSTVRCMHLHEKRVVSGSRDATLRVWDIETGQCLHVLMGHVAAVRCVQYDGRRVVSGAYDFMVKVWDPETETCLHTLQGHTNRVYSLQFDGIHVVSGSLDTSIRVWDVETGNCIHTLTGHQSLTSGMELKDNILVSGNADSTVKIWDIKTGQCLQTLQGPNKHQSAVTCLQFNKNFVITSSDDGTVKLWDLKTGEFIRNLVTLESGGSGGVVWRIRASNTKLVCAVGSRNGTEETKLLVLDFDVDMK
MITF primary – MITF inhibitors, primary screen, biochemical, AlphaScreen, human | AlphaScreen MITF homodimerization, bead proximity signal | inhibition, % at 2.6 µM | 0.91% of 650,000 active; in the data active = inhibition above about 50%
GPR151 activ – activators of human GPR151, primary screen, cell-based, PathHunter beta-arrestin, luminescence; G-protein coupled receptor 151 (Homo sapiens), Q8TDV0; PathHunter beta-arrestin GPR151 cells; activation, % at 11.2 µM; 1% of 650,000 active; AID 1508602, 2020; in the data active = activation above about 4.9%
TEAD-YAP block – TEAD-YAP interaction inhibition, primary screen, TEAD-YAP interaction inhibitor project, luminescence, HEK-TIYL cells. inhibition, % at 9.12 µM. TEAD-Gal4/YAP UAS-luciferase luminescence. 1.4% of 640,000 active. AID 1259422, 2018; in the data active = inhibition above about 32%
Numbers stand for hits; – = inactive.

SMILES	FBW7 activator	MITF primary	GPR151 activ	TEAD-YAP block
Nc1ncnc(N2CCCC2)c1[N+](=O)[O-]	–	–	–	33
Cc1ccc2nc(-c3ccc(N)cc3O)oc2c1	–	–	–	–
Cc1ccc(N2C(N)=C(C#N)C(c3cc(Br)cs3)C3=C2CCCC3=O)cc1 (stereo unspecified)	–	–	–	34
COC(=O)CSC1=C(C#N)C(c2ccco2)C(C(=O)Nc2ccccc2C)=C(C)N1 (stereo unspecified)	–	–	–	–
COc1ccc(C(=O)n2nc(N)c3cc4cc(OC)ccc4nc32)cc1	–	–	–	44
Cc1cc2c(cc1C)C(c1ccc(Cl)c(Cl)c1)CC(=O)N2 (stereo unspecified)	–	–	–	–
O=C(/C=C/c1ccccc1)N1CCN(Cc2nc(-c3ccc(F)cc3)cs2)CC1	–	–	–	39
COc1cc(CN2CCC(N3CCOCC3)CC2)cc(OC)c1OC	–	–	–	–
COc1ccc(C(=O)N/N=C/c2cccc(OC)c2O)cc1	–	–	–	–
CCOc1ccccc1C(=O)Nc1nc(-c2ccc3c(c2)CCN3C(=O)CC)cs1	–	–	–	–
CN(C)CCCn1c(SCC(N)=O)nnc1-c1ccncc1	–	–	–	–
Cc1c(Cl)cccc1NC(=O)CCNS(=O)(=O)c1ccc2[nH]c(=O)ccc2c1	–	–	–	–
CCCN1C(=O)/C(=C/c2ccc(C)o2)SC1=S	–	–	–	–
COc1ccc2nc(Nc3nc(-c4ccccn4)cs3)sc2c1	–	51	–	49
O=C(COC(=O)c1cc([N+](=O)[O-])ccc1NCCO)c1ccc(F)c(F)c1	–	–	–	–
CCOC(=O)N/N=C/c1cc(Br)c(O)c(Br)c1	–	–	–	–
O=C(COC(=O)c1ccc2ccccc2n1)c1cccc([N+](=O)[O-])c1	–	–	–	–
O=C(Nc1cccc(Br)c1)c1cc(S(=O)(=O)N2CCCC2)ccc1Cl	–	–	–	35
COc1ccc(CNC(=O)c2cc(-c3cn[nH]c3)ccc2NC(=O)C2COc3ccc(OC)cc3C2)cc1 (stereo unspecified)	–	–	–	–
CC[C@H](Cn1nc(-c2ccc(F)c(F)c2)ccc1=O)NC(=O)Cc1ccc(OC)cc1	–	–	–	–
C=CCOc1ccc(C(=O)N2CCc3c(nc(N4CC(C)OC(C)C4)[nH]c3=O)C2)cc1 (stereo unspecified)	7.4	–	–	–
CCN(CC)CCCC(C)Nc1ccnc2ccc([N+](=O)[O-])cc12 (stereo unspecified)	–	–	–	–
O=c1c2c3c(sc2nc2c4ccccc4cnn12)CCCC3	–	–	–	53.0
COC1CCCC(C(=O)N2CCC[C@H]2Cn2nc(-c3ccc(F)cc3)ccc2=O)C1 (stereo partly specified)	–	–	–	–
O=C(NCC1CCC2(CCN(Cc3ccccc3Cl)CC2)O1)c1ccco1 (stereo unspecified)	–	–	–	–
SMILES	FBW7 activator	MITF primary	GPR151 activ	TEAD-YAP block
CCN1/C(=C/c2scc(-c3ccccc3)[n+]2C)C=Cc2cc(C)ccc21	–	–	–	80
CCOc1ccc(C(=O)N2CCN(c3oc(-c4ccc(Cl)cc4)nc3C#N)CC2)cc1	–	–	–	–
CC(=O)n1cc(/C=c2\sc3nc(=O)c4c5c(sc4n3c2=O)CCCC5)c(-c2ccc(F)cc2)n1	–	–	–	–
COc1ccc(C(=O)Nc2cnc(NC(=O)c3ccccc3)cc2C)cc1	–	–	–	45
O=C(Nc1ncc(Cc2ccc(F)cc2)s1)c1ccc(Br)cc1	–	–	–	38
CNC(=O)c1ccccc1Nc1nc(Nc2ccc(N3CCOCC3)c(F)c2)ncc1Cl	–	–	–	63
O=C(NC1(c2ccccc2)CC1)c1cc(COc2ccc3ncccc3c2)on1	–	–	–	58
O=C(Nc1nc2ccccc2s1)c1ccccc1F	–	–	–	87
COc1ccccc1CNC(=O)Cc1noc2ccc(C)cc12	–	–	–	–
c1cnc2ccc(Nc3nc(Nc4ccc(N5CCOCC5)cc4)c4[nH]cnc4n3)cc2c1	–	–	–	79.7
COc1ccc(C(=O)/C(=C\c2ccc(OC)c(OC)c2)c2nc3ccccc3o2)cc1	–	–	–	43
COc1ccc(-c2ccc3c(N)c(C(=O)NCc4ccco4)sc3n2)cc1	–	–	–	33
O=C(NC12CC3CC(CC(C3)C1)C2)C1CCN(S(=O)(=O)c2ccccc2)CC1	–	–	–	–
CC1CN(S(=O)(=O)c2cccc(C(=O)N(CC(N)=O)C(C)C)c2)CC(C)O1 (stereo unspecified)	–	–	–	–
CC(C)CC(c1nnnn1C(C)(C)C)N1CCN(c2ccccc2F)CC1 (stereo unspecified)	–	–	–	–
C=CCn1c(SCC(=O)Nc2cccc([N+](=O)[O-])c2)nnc1-c1ccccc1O	–	–	–	–
CN1CCC(N(C(=O)c2cccs2)C2CC2)CC1	–	–	–	–
Cc1ccc2c(c1)C1(NN=C(c3ccccc3O)S1)C(=O)N2 (stereo unspecified)	–	–	–	54
Cc1ccc(-c2nnc3n2N=C(c2ccc(O)c(O)c2)CS3)cc1	–	–	–	59
Oc1ccc(CCNc2nc(Nc3nccc4ccccc34)nc3c2ncn3C2CCCCC2)cc1	–	–	–	–
Cc1ccc(NC(=O)c2sc3ncnc(N4CCN(c5ccccc5F)CC4)c3c2C)c(Br)c1	2.0	–	–	–
O=C(NC1CC1)c1csc(Nc2ccccn2)n1	–	–	–	–
COc1ccc(C(=O)Nc2ccccc2C(=O)Nc2nc3ccccc3n2C)cc1	–	–	–	94
O=C(CN1CCN(Cc2ccccc2Cl)CC1)N/N=C\c1c(O)ccc2ccccc12	–	–	–	74
CCCN(C(=O)c1coc(=O)c2ccccc12)c1cccc(Cl)c1	–	–	–	68
COc1cc(NC(=S)NCC(O)c2ccccc2)cc(OC)c1 (stereo unspecified)	–	–	–	–
O=C(CCl)N(Cc1cccs1)C1CCS(=O)(=O)C1 (stereo unspecified)	–	–	–	60
Cc1cc(C)nc(N/N=C/c2sc(N3CCOCC3)nc2-c2ccccc2)n1	–	–	–	46
COc1ccc2cc3c(N)nn(C(=O)Cc4ccccc4OC)c3nc2c1	–	–	–	33
CCC(C)NC(=O)c1ccccc1N(Cc1ccccc1)S(C)(=O)=O (stereo unspecified)	–	–	–	–
